# Data from PubChem BioAssay AID932 (The Scripps Research Institute Molecular Screening Center, 2007).
# The whole screen tested about 200,000 compounds, of which about 5,100 (2.5%) were called active. This excerpt belongs to a sample that is enriched for actives. Unmarked numbers belong to inactive results.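 The calls were made as follows: active = activation above the screen-wide mean activation plus 3 SD (cut at about 130% in these data); inactive = the rest.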
# Assay: STAT1 signaling activators, primary screen, cell-based, HTS, luciferase reporter (AID 932);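 also: raw ratio to IFN-gamma control signal so 100% means no change and 0% no light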
# Conditions: NIH 3T3 STAT1-luciferase reporter, IFN-gamma, luminescence; at 5.5 µM; active compounds read high; 100% = IFN-gamma alone, no compound
row,Structure (SMILES),activation (% of control)
1,Cc1nc2cc(NC(=O)NCc3ccccc3)ccc2o1,111%
2,Cc1occc1C(=O)N1CCCc2ccccc21,104%
3,Cc1ccc(NC(=O)c2oc3ccccc3c2C)c([N+](=O)[O-])c1,100%
4,Cn1cc(CN2CCC(C(O)CCc3ccccc3)CC2)c(-c2ccccc2F)n1 (stereo unspecified),97.4%
5,Cc1ccc(NC(=O)CC2S/C(=N/N=C3\CCCc4ccccc43)NC2=O)cc1 (stereo unspecified),107%
6,COc1cccc(-n2nc(C(=O)N3CCN(Cc4ccccc4)CC3)c3ccccc3c2=O)c1,99.9%
7,COCCOCCn1cnc2ccccc21,104%
8,CCCOc1ccc(C(=O)NCCc2ccccc2)cc1,76.1%
9,CCc1nnc(NC(=O)Cc2cccs2)s1,98.1%
10,O=C(NCCc1ccccc1)c1ccc(NC2=NC3CS(=O)(=O)CC3S2)cc1 (stereo unspecified),102%
11,CCOC(=O)Cc1csc(NC(=O)COc2ccc3c(C)cc(=O)oc3c2)n1,102%
12,CCN1CCN(C(=O)CCN2C(=O)c3ccccc3C2=O)CC1,96.8%
13,CC(=O)c1sc(N/N=C\c2ccc(C)cc2)nc1C,166% (active)
14,COc1cc(C(=O)NCc2ccc3c(c2)cc(C)n3C)cc(OC)c1OC,89.2%
15,Cc1ccnc(NC(=O)c2ccco2)n1,101%
16,Cc1nc([N+](=O)[O-])cn1CC(=O)Nc1ccc2c(c1)OCO2,101%
17,COc1cc(/C=N\Nc2ccc([N+](=O)[O-])cn2)ccc1OCC(=O)O,98%
18,Cc1ccc(N(Cc2cc3ccccc3[nH]c2=O)C(=O)c2cccs2)cc1,91.2%
19,CCN(/N=C/c1ccccc1)c1cc(=O)n(C)c(=O)[nH]1,98.7%
20,Cc1cc(O)c(NC(=O)c2ccc(C)c([N+](=O)[O-])c2)cc1C,103%
21,Cc1nn(-c2ccc([N+](=O)[O-])cc2)c(N)c1-c1ccccc1,164% (active)
22,O=C(Nc1ccccc1)c1ccccc1NC(=O)C(F)(F)F,93.5%
23,Cc1c(/C=N/N2C(=O)C3C4C=CC(C4)C3C2=O)c2ccccc2n1C (stereo unspecified),90.4%
24,COc1cccc(C(=O)NNC(=O)c2ccccc2Br)c1,98.2%

row,Structure (SMILES),activation (% of control)
1,COc1cccc(-n2c(=O)c3c(C)c(C(=O)N(C)C)sc3n(CC(=O)NCCc3ccc(OC)c(OC)c3)c2=O)c1,97.9%
2,CCOc1ccc(NC(=O)NNC(=O)c2ccc(Cl)cc2Cl)cc1,97.2%
3,O=C(c1ccc(C(F)(F)F)cc1)C1CCCN(C(=O)c2csnn2)C1 (stereo unspecified),87.3%
4,Cc1ccc(NC(=O)c2sccc2C)cc1[N+](=O)[O-],138% (active)
5,CCc1ccc(NC2Nc3cc(C)nn3S2)cc1 (stereo unspecified),171% (active)
6,Cc1ccc(Cc2nc(-c3cccc(C)c3)no2)cc1,115%
7,O=C(CSc1nnc(-c2cnccn2)n1Cc1ccco1)c1ccc(Cl)c(Cl)c1,94.7%
8,COc1ccc(-c2nn3c(-c4ccccc4)nnc3s2)cc1OC,114%
9,CC(C)(C)n1nc2c(c1NC(=O)c1cc3ccccc3o1)CSC2,97.4%
10,COc1ccc(-c2nn(-c3ccccc3)cc2/C=C\C(=O)Nc2ccc(C(=O)O)cc2)cc1,103%
11,O=C(OCC(=O)c1c[nH]c2ccccc12)c1cccc(O)c1,93.7%
12,CCN(CC)c1ccc(C(=O)OCC(=O)c2ccco2)cc1,149% (active)
13,Cc1[nH]n(-c2ccccc2)c(=O)c1/C=N/NC(=O)c1ccoc1C,155% (active)
14,O=C1CC(c2cccc(Cl)c2)CC(O)=C1C=Nc1ccccc1 (stereo unspecified),99.6%
15,COC(=O)c1sc(NC(=O)c2csc3c2CCCC3)nc1C,149% (active)
16,Cc1ccn(-c2cccc(-n3ccc(C)n3)n2)n1,135% (active)
17,Cc1ccc(-c2csc(NC(=O)Cc3cccs3)n2)cc1C,111%
18,COC(=O)c1nc2ccccc2s1,103%
19,Cc1ccc(NC(=O)CCOc2ccccc2)cc1S(=O)(=O)Nc1ccccc1Cl,98.8%
20,COC(=O)Nc1nc2ccc(Sc3ccccc3)cc2[nH]1,135% (active)
21,COc1ccc2c(c1)CCc1c(C(=O)N3CCc4ccccc4C3)noc1-2,96.8%
22,Cc1cc(C(=O)Nc2ccccc2N2CCOCC2)c2ccccc2n1,102%
23,COc1ccccc1-n1c(C)nc2cc(C(=O)NCc3ccc4c(c3)OCO4)ccc21,98.5%
24,O=C(CN1CCSCC1)N/N=C/c1ccc(Cl)cc1,107%

row,Structure (SMILES),activation (% of control)
1,CCN(CCn1cccn1)C(=O)CC1C(=O)NCCN1Cc1cccc(OC)c1OC (stereo unspecified),96.3%
2,O=C(Cn1ncc(N2CCCC2)c(Br)c1=O)c1ccc(Cl)cc1,130% (active)
3,COc1ccc(/C=N/NC(=O)C(C)N(c2ccc(OC)cc2)S(C)(=O)=O)cc1 (stereo unspecified),100%
4,COc1cc(CN2CCN(Cc3ccc(C)cc3)CC2)c([N+](=O)[O-])cc1OC,90.7%
5,COc1ccc(C(=O)NC2CCN(C(=S)Nc3ccccc3)CC2)cc1,88.7%
6,CCOC(=O)CSc1nc2ccc(C)cc2[nH]1,111%
7,CCc1nnc(NS(=O)(=O)c2ccc(NC(=S)NC(=O)c3cccs3)cc2)s1,109%
8,COc1ccc(/C=C/C(=O)Nc2cccnc2)cc1OC,112%
9,COc1ccc(/C(N)=N/OC(=O)CCCc2ccccc2)cc1,108%
10,Cc1cc(C)nc(N/N=C/c2c(C)oc3ccccc23)n1,98.5%
11,CN(C(=O)c1ccccn1)c1nnc(-c2ccccn2)s1,142% (active)
12,OCCCN1c2ccccc2Nc2nnc(-c3ccccc3)cc21,156% (active)
13,CCOC(=O)C(C)n1cnc2sc(C)c(C)c2c1=O (stereo unspecified),105%
14,Oc1oc(-c2ccccc2Br)nc1/C=N/c1ccccn1,131% (active)
15,COCc1ccc(C(=O)N2CCc3c([nH]c4ccccc34)C2c2ccccn2)s1 (stereo unspecified),94%
16,CCCCNC(=O)Nc1c(C)cc(SC#N)cc1C,97.9%
17,Cc1ccc(NC(=O)CNCc2ccccn2)cc1S(=O)(=O)N(C)C,97.7%
18,COc1ccc(N=C2SC(C(=O)Nc3ccc(F)cc3)CC(=O)N2C)cc1 (stereo unspecified),88.3%
19,Cc1nc(N2CCOCC2)nc2c1CCCC2,98.4%
20,Fc1ccc2c(c1)C(c1cccnc1)=NNC(c1cccs1)=N2,103%
21,Cc1ccc(NC(=S)NCc2ccccc2Cl)c(C)c1,96.8%
22,CCOC(=O)c1cccc(NC(=O)CCOc2ccccc2)c1,97.3%
23,O=C(OCC(=O)N1CCCC1)c1ccco1,104%
24,C#CCSc1nnc(-c2sc3ccccc3c2Cl)o1,140% (active)

row,Structure (SMILES),activation (% of control)
1,COCCn1c(C)cc(C2=NNC(=Nc3ccc(F)cc3)SC2)c1C,133% (active)
2,CSCC(NS(=O)(=O)c1ccc(C)cc1)C(=O)O (stereo unspecified),105%
3,Cc1ccc(NC(=O)Nc2ccc3oc(C)nc3c2)cc1,177% (active)
4,Cc1ccc(S(=O)(=O)NCCN2CCOCC2)cc1C,96.1%
5,CC(=O)OC(C(=O)NC1CCCCC1)c1ccccc1 (stereo unspecified),95.8%
6,COc1ccc(CCNC(=O)C(=O)NCc2ccccc2C)cc1OC,96.8%
7,C=CCSc1nc2ccccc2[nH]1,109%
8,Nc1ccc(-c2nnc(-c3ccc(-c4ccccc4)cc3)o2)cc1,139% (active)
9,C(=N\Nc1ccc2ccccc2n1)/c1ccc2c(c1)OCO2,35.8%
10,CC(C)(C)c1ccc(/C=C/C(=O)NC2CCS(=O)(=O)C2)cc1 (stereo unspecified),104%
11,O=C(CN1CCN(c2ccc(O)cc2)CC1)NC1CCCc2ccccc21 (stereo unspecified),101%
12,O=c1[nH]n(-c2ccc([N+](=O)[O-])cc2)c(=O)c2ccccc12,101%
13,COc1ccc(NC(=O)c2ccc(OC)cc2)cc1,140% (active)
14,CCOC(=O)c1sc2nc(SC)nc(-c3ccccc3)c2c1N,90%
15,Cc1cc(NC(=O)c2cnn3cccnc23)n(-c2ccccc2)n1,89.3%
16,Cc1ccccc1Nc1nc(N)nc(CSc2nnc3ccccn23)n1,120%
17,CN(C)c1ccc2c(=O)[nH][nH]c(=O)c2c1,103%
18,COc1ccc(/C=N/S(=O)(=O)c2ccccc2)cc1OC,107%
19,CCS(=O)(=O)n1nc(-c2ccccc2)nc1SCc1ccccc1,130% (active)
20,Cc1ccc2sc(NNC(=O)c3ccc4c(c3)OCCO4)nc2c1C,104%
21,O=C(Oc1cccc(N2C(=O)C3C4c5ccccc5C(c5ccccc54)C3C2=O)c1)c1ccco1 (stereo unspecified),102%
22,O=C(CSc1nnc2ccccn12)c1ccccc1,123%
23,Clc1cccc(N=C2NN=C(c3ccc4c(c3)OCCO4)CS2)c1,148% (active)
24,Cc1ccc(S(=O)(=O)Nc2nc(C)cc(N/N=C/c3ccc(O)cc3)n2)cc1,95.6%
